In PubChem BioAssay one finds inhibition and activity data, which are given here for 23 molecules.

A word on the inhibition: it is the drop in the measured response relative to a control, in per cent.

Test [1] deals with PEG-3 (UniProt Q6IN02). Kind of test: inhibition of PEG-3 promoter-driven reporter – cell-based, HeLa, luciferase, CREF/GAPDH counter-screen panel, dose response (AID 624167). Conditions: HeLa PEG-Prom luciferase reporter, overnight, CREF/GAPDH counter-screens; run 1, dose range 1, at 100 µM (top of the series); in the data active = activity above about 50%; inactive = the rest. Background: Counterscreens check selectivity or assay interference.

In test [2] the target is PEG-3 (UniProt Q6IN02). The description is as above. Conditions: HeLa PEG-Prom luciferase reporter, overnight, CREF/GAPDH counter-screens; run 2, dose range 1, at 100 µM (top of the series). In general terms: In a reporter assay the amount or activity of a reporter protein is the signal.
Test [3] has as its system Rat fibroblasts (CREF). The description is as above. Conditions: CREF/GAPDH counter-screens; run 1, dose range 1, at 100 µM (top of the series).
Test [4] concerns Rat fibroblasts (CREF). Described as above. Conditions: CREF/GAPDH counter-screens; run 2, dose range 1, at 100 µM (top of the series).
A short description of test [5]: NFkB reporter suppression in cystic fibrosis bronchial cells – cell-based, uHTS hits, panel, cytotoxicity readout, dose response (AID 624344). Particulars: CF bronchial epithelial cells, PAF-induced NFkB reporter inhibition, with PAF, run 1; at 79 µM (top of the series).
Experiment in test [6]: as above
Particulars: CF bronchial epithelial cells, PAF-induced NFkB reporter inhibition, with PAF, run 2; at 79 µM (top of the series).

Test [7] concerns the target Tumor necrosis factor receptor superfamily member 10B (Homo sapiens) (UniProt O14763). Kind of test: viability loss of caspase-8 NB7 cells with TRAIL – with/without TRAIL, luminescence panel, confirmation (AID 651596). Conditions: NB7 neuroblastoma + caspase-8, TRAIL sensitization, NB7 Caspase-8, with TRAIL, mean of runs, at 10 µM, stronger effect = higher value.
Experiment in test [8]: as above
Particulars: NB7 neuroblastoma + caspase-8, without TRAIL, NB7 Caspase-8, without TRAIL, mean of runs, at 10 µM.

Chain of PEG-3 (Q6IN02 whole entry, looked up): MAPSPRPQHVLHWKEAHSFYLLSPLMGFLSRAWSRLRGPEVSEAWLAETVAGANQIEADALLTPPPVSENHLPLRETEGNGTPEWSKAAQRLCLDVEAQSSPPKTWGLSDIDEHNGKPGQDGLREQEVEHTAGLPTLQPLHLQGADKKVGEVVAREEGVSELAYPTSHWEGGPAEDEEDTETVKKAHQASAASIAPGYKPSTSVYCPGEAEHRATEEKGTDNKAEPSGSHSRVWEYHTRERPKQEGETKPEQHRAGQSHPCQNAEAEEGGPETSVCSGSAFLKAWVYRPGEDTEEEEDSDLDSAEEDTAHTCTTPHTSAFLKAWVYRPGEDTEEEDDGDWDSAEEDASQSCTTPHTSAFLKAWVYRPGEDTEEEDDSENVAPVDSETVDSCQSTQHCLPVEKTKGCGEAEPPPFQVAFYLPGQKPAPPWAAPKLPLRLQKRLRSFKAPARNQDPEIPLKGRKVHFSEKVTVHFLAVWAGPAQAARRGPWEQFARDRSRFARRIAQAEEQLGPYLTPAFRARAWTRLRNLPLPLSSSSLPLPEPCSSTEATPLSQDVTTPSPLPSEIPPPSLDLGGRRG
Chain of Tumor necrosis factor receptor superfamily member 10B (Homo sapiens) (O14763 whole entry, looked up): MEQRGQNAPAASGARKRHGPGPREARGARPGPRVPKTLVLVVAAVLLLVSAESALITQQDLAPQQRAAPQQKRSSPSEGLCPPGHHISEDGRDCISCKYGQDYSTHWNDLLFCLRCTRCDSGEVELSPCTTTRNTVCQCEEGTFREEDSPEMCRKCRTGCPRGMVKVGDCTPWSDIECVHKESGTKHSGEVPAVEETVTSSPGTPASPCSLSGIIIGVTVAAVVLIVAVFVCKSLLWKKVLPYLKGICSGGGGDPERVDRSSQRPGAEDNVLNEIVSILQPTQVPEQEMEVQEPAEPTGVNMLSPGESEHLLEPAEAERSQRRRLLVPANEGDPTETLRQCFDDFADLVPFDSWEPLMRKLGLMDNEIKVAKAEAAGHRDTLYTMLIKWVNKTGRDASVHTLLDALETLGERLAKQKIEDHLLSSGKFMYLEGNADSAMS

Take `C[C@@H]1C[C@@H]([C@H](O)CC2CC(=O)NC(=O)C2)C(=O)[C@@H](C)C1`: the inhibition was found to be 98% with PEG-3 [1]; 101% with PEG-3 [2]; 62.3% in the test with Rat fibroblasts (CREF) [3]; 58.2% with Rat fibroblasts (CREF) [4]; 106% in test [5]; 116% in test [6].

Regarding `CCOC(=O)c1c(-n2c(C)cc(C=C3C(=O)NC(=S)NC3=O)c2C)sc2c1CCCC2`, the inhibition with PEG-3 [1] was 96.7%; with PEG-3 [2], 101%; with Rat fibroblasts (CREF) [3], 95.9%; in the test with Rat fibroblasts (CREF) [4], 97.3%.

On to `O=[N+]([O-])c1cc(F)c(N2CCCCCC2)cc1N1CCNCC1`, for which the inhibition with PEG-3 [1] was found to be 99.4%; with PEG-3 [2], 101%.

With `CC1=CC2/C=C(\C)CCC(O)C(O)/C=C/C(=O)C23C(=O)NC(CC(C)C)C3C1C` (configuration not stated), the inhibition in the test with PEG-3 [1] was 102%; with PEG-3 [2] it was 101%; in the test with Rat fibroblasts (CREF) [3] it was 100%; in the test with Rat fibroblasts (CREF) [4], 100%. The activity worked out at 95.3% in test [7] and 97.8% in test [8].

As for `CC[C@@H](O)C[C@H]1CCC[C@@]2(C[C@@H]3OC(=O)/C=C/[C@@](C)(O)[C@@H](O)[C@H](C)[C@@H](O)[C@H](OC4CCC(N(C)C)C(C)O4)[C@@H](O)[C@](C)(O)CCCCC/C=C/[C@@H]4CC(C)(C)O[C@@]4(O)C[C@H](O2)[C@H]3C)O1` (some centres not stated), the inhibition in the test with PEG-3 [1] and with PEG-3 [2] was 98.9% throughout.

Turning to `COc1cccc(C2CC3C(=O)C=CC2N3Cc2ccccc2)c1` (configuration not stated), the inhibition with PEG-3 [1] was 101%; with PEG-3 [2] it was 100%.

Take `CCC1(OC(=O)CN)C(=O)OCc2c1cc1n(c2=O)Cc2cc3ccccc3nc2-1` (configuration not stated): the inhibition in the test with PEG-3 [1] amounted to 100%; with PEG-3 [2], 96.5%; in the test on Rat fibroblasts (CREF) [3], 65.4%; in the test on Rat fibroblasts (CREF) [4], 72%.

Regarding `C=Cc1cc(OC)c2c(c1)c(=O)oc1c2cc(OC)c2c(O)ccc(C3OC(C)C(O)C(C)(O)C3O)c21` (configuration not stated), the inhibition worked out at 101% with PEG-3 [1], 102% with PEG-3 [2], 25.3% in the test with Rat fibroblasts (CREF) [3] and 31.8% with Rat fibroblasts (CREF) [4].

For the molecule `N#Cc1c(Br)n(C2OC(CO)C(O)C2O)c2ncnc(N)c12` (configuration not stated), the inhibition in test [5] was 106%; in test [6], 107%.

Take `Cc1ccc(S(=O)(=O)c2nc(-c3ccccc3Cl)oc2N(C)C2CCN(C)CC2)cc1`: the inhibition with PEG-3 [1] worked out at 99.3%; with PEG-3 [2], 101%.

As to `Cc1ccc(-c2cc(-c3ccc(C)cc3)[n+](-c3ccccc3)c(-c3ccc(C)cc3)c2)cc1`, the inhibition with PEG-3 [1] was 101%; with PEG-3 [2], 102%.

As for `CC(=O)OC(C)(C)/C=C/C(=O)C(C)(O)C1[C@H](O)C[C@@]2(C)C3CC=C4C(CC[C@@H](O)C4(C)C)[C@]3(CO)C(=O)C[C@]12C` (some centres not stated), the inhibition with PEG-3 [1] is 102%; with PEG-3 [2], 101%. Moreover, the figures for the activity in test [7] and in test [8] were 43.7% and 71.7%, respectively.

For the molecule `COc1ccc(C(c2nnnn2-c2ccc(OC)cc2)N2CCC(n3c(=O)[nH]c4ccccc43)CC2)cc1` (configuration not stated), the inhibition came to 98.8% in test [5] and 103% in test [6].

With `CCN(CC)C(=O)Cn1cc(/C=C2\C(=O)NC(=O)N(c3ccccc3F)C2=O)c2ccccc21`, the inhibition with PEG-3 [1] turned out to be 102%; in the test with PEG-3 [2], 98.9%.

Consider `CCN(CCCl)c1cc(CN(C)C)cc(NC(=O)c2ccc(C(=O)Nc3cc(CN(C)C)cc(N(CC)CCCl)c3)cc2)c1`, for which the inhibition with PEG-3 [1] worked out at 100%; with PEG-3 [2], 101%; in the test with Rat fibroblasts (CREF) [3], 99.6%; in the test on Rat fibroblasts (CREF) [4], 97.7%.

Take `COc1cc(C2c3cc4c(cc3CC3COC(=O)C32)OCO4)cc(OC)c1O` (configuration not stated): the inhibition in test [5] is -31.2%; in test [6] it was -1.25%.

With `COc1ccc(-n2c(/C=C/c3ccc(O)c(OC)c3)nc3ccccc3c2=O)cc1`, the inhibition was 101% with PEG-3 [1] and 92.7% in the test with PEG-3 [2].

As to `CCN(CC)C(=O)c1ccc(NC(=O)Nc2ccccc2F)cc1`, the inhibition in the test with PEG-3 [1] was determined as 82.1%; with PEG-3 [2], 93.2%. The activity was found to be 69.6% in test [7] and 63.9% in test [8].

Consider `Cc1c(C(=O)N2CCC3(CC2)OCCO3)sc2ncnc(N3CCN(c4ccccn4)CC3)c12`, for which the inhibition in the test with PEG-3 [1] came out at 97.5%; with PEG-3 [2] it was 102%.

On to `C[C@@H]1O[C@@H](O[C@@H]2C=C3CCC4C(CC[C@]5(C)[C@@H](c6ccc(=O)oc6)CC[C@]45O)[C@@]3(C)CC2)[C@H](O)[C@H](O)[C@H]1O` (some centres not stated), for which the inhibition with PEG-3 [1] was 99.3%; with PEG-3 [2] it was 98.5%. In addition, the activity in test [7] is 82.2%; in test [8], 91.8%.

`COc1cc2nc(CN3CC=C(c4ccccc4)CC3)[nH]c(=O)c2cc1OC`: the inhibition stood at 93.8% with PEG-3 [1], 45.3% with PEG-3 [2], 38.6% in the test on Rat fibroblasts (CREF) [3] and 26.4% with Rat fibroblasts (CREF) [4].

On to `Cc1ccccc1CN1Cc2cnnn2-c2ccccc2C1C#N` (configuration not stated), for which the values for the inhibition with PEG-3 [1] and with PEG-3 [2] were 99.2% and 98.3%, respectively. The activity in test [7] is 37.7%; in test [8], 78.2%.

As to `O=C1NC(=O)N(Cc2ccc(F)cc2)C(=O)/C1=C\C=C\c1ccco1`, the inhibition with PEG-3 [1] turned out to be 98.2%; with PEG-3 [2] it was 99.4%.
